Measurements published in PubChem BioAssay AID504465 (National Center for Advancing Translational Sciences (NCATS), 2011).
Among all 2,100 compounds or so, about 210 (10%) were called active. Another 53% or so got no clear call; they are omitted. The call rests on the fitted dose curve; in most records, active means well fitted inhibition curve with a large enough effect; inconclusive means small, poorly fitted or top-dose-only effect, or effect the other way; inactive means no such curve, though single readings can be large or run the other way. Some of the results follow.

experiment: IN Cell qHTS Assay for Inhibitors of the mTORC1 Signaling Pathway in MEF (Tsc2-/-, p53-/-) Cells: Sytravon; conditions: phospho-rpS6 immunofluorescence, 24 h; series mostly up to 38.3 µM; activity, negative = inhibition: at the top concentration; further: nearly all actives have a fitted effect of over 60% in size
Outline: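 Immunofluorescence of rpS6 phosphorylation (Ser235/236) in mouse embryonic fibroblasts lacking Tsc2 and p53, after 24 h compound exposure; Hoechst-normalized signal imaged, each well scored as % active cells relative to rapamycin (7.5 nM) and DMSO controls.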
Potency means the concentration at half of the fitted maximal effect.

SMILES | activity, negative = inhibition | Potency
COc1ccc2c(c1)c(=O)c(C(=O)c1ccc(C)cc1)cn2Cc1ccccc1F | -12.8% (inactive) | 
CC1=Nc2cc(C(=O)NC3CCCC3)ccc2Sc2ccc(Br)cc21 | 5.6% (inactive) | 
Cc1ccc(Nc2nc(Nc3ccc(C)c(C)c3)nc(N3CCOCC3)n2)cc1C |  | 0.656 µM (active)
COc1ccccc1N1CCN(C(=O)c2cnc(N3CCCCC3)c3ccccc23)CC1 |  | 5.85 µM (active)
Cc1noc(/C=C/N(C)C)c1S(=O)(=O)N1CCCC(C(=O)Nc2ccc(F)cc2F)C1 (stereo not drawn) | 10.5% (inactive) | 
COc1cccc(C2=CC(c3cc(Br)ccc3F)n3nnnc3N2)c1 (stereo not drawn) | 0% (inactive) | 
CC(C)CN(CC(C)C)c1nnc(NC(=O)Nc2cccc(C(F)(F)F)c2)s1 | 2.09% (inactive) | 
COc1ccc(-c2cc(C(=O)Nc3cccc(O)c3)on2)cc1OC | -6.34% (inactive) | 
CCOc1ccc(S(=O)(=O)N(C(=O)c2ccncc2)c2ccc3oc(C)c(C(=O)OC)c3c2)cc1 |  | 3.29 µM (active)
CC(C)c1ccc(S(=O)(=O)Nc2ccc3oc4c(c3c2)C(=O)CC(C)(C)C4)cc1 | -100% (inactive) | 
Cc1ccccc1Nc1c(-c2cccc(N(C)C)c2)nc2ccc(Br)cn12 | 24.1% (inactive) | 
CCOC(=O)Cn1c(=O)n(-c2ccccc2OC)c2nc(-c3ccccc3F)nc(C(N)=O)c21 | -2.08% (inactive) | 
COc1ccc(CNCCC(c2ccc(C)cc2)c2ccco2)cc1 (stereo not drawn) | -100% (inactive) | 
CCOc1ccc(OCC)c(NC(=O)Cn2nc(CC)n3c(cc4sccc43)c2=O)c1 | 4.76% (inactive) | 
COC(=O)C1=C(C)N(C(C)C)C(=O)C1(NC(=O)c1ccc(C(C)(C)C)cc1)C(F)(F)F (stereo not drawn) |  | 20.7 µM (active)
COC(=O)c1c(-c2ccc(Cl)cc2)noc1N1CCN(c2cccc(C(F)(F)F)c2)CC1 | 14.6% (inactive) | 
Fc1ccc(-c2csc(=Nc3cccc(C(F)(F)F)c3)n2Cc2ccc3c(c2)OCO3)cc1 | 6.58% (inactive) | 
CCCN1CCN(c2ncnc3sc(C(=O)Nc4ccc(OC(F)(F)F)cc4)c(C)c23)CC1 | -14.8% (inactive) | 
O=C(Cn1c(=O)c2ccccc2n(CC(=O)Nc2ccc(Cl)cc2)c1=O)NCCc1ccccc1 |  | 14.7 µM (active)
CCCCS(=O)(=O)c1oc(-c2cccs2)nc1S(=O)(=O)c1ccccc1 |  | 0.585 µM (active)
COc1ccc(CCNC(=O)c2cc3n(n2)CCCN(Cc2ccc(C)cc2)C3=O)cc1OC | -1.23% (inactive) | 
COc1ccc(-c2nnc(SCc3cc(=O)c4cc(C)cc(C)c4[nH]3)n2C)cc1 |  | 18.5 µM (active)
Cc1ccc(C)c(CN2CCC(CNC(=O)Nc3ccc(Br)cc3F)CC2)c1 |  | 14.7 µM (active)
CC(C)c1ccc(NC(=O)c2ccc(F)c(S(=O)(=O)N3CCN(c4ccccc4F)CC3)c2)cc1 | 6.25% (inactive) | 
CC(C)c1ccc(NC(=O)C2Cc3ccccc3N2C(=O)c2ccccc2)cc1 (stereo not drawn) | -4.76% (inactive) | 

SMILES | activity, negative = inhibition | Potency
CCc1nnc(NC(=O)c2nc(S(=O)(=O)Cc3cccc(C)c3)ncc2Cl)s1 |  | 9.27 µM (active)
CCn1c(=N)n(CCOc2ccc(Br)cc2)c2ccccc21 |  | 6.56 µM (active)
COc1cccc(NS(=O)(=O)c2ccc3c(c2)CCCN3C(=O)C2CCC2)c1 | -3.21% (inactive) | 
CCCCN(CC)CCCNC(=O)c1ccc2c(c1)N(Cc1ccc(C)cc1)C(=O)c1ccccc1S2 | 6.25% (inactive) | 
CC1CCN(S(=O)(=O)c2ccc3nc(Nc4cccc(C(F)(F)F)c4)ccc3c2)CC1 | -8.63% (inactive) | 
CC1CCn2c(nc3cc(C(=O)NCc4ccccc4)ccc32)C1 (stereo not drawn) | 4.17% (inactive) | 
COc1ccccc1C1C(C(=O)Nc2ccccc2)=C(C)Nc2nc(-c3ccccc3)nn21 (stereo not drawn) | 45.8% (inactive) | 
CCOC(=O)c1c(-c2ccccc2)oc2ccc(N(C(C)=O)S(=O)(=O)c3ccc(CC)cc3)cc12 | -2.37% (inactive) | 
COc1cc(C(=O)CC2(O)C(=O)N(Cc3ccccc3Cl)c3ccccc32)cc(OC)c1OC (stereo not drawn) |  | 0.147 µM (active)
COc1cc2nc(Nc3ccc(C)c(C)c3)nc(N)c2cc1OC |  | 4.14 µM (active)
COc1ccc(CNc2oc(COc3cccc(C)c3)nc2C#N)cc1 |  | 3.69 µM (active)
COC(=O)c1c(NC(=O)c2ccc(S(=O)(=O)N3CCCCC3)cc2)sc2c1CCN(C)C2 | -14% (inactive) | 
CCOc1ccccc1CNC(=O)CCc1cn(C)c2ccccc12 | 6.25% (inactive) | 
Cc1ccc2[nH]cc(C(c3ccccc3)c3ccc(Cl)s3)c2c1 (stereo not drawn) | 11.2% (inactive) | 
Cc1ccccc1Nc1c(-c2ccc(Cl)s2)nc2cccc(C)n12 | 15.5% (inactive) | 
CC1CCN(S(=O)(=O)c2ccc3nc(Nc4cccc(F)c4)ccc3c2)CC1 | -24.8% (inactive) | 
Cc1cccc(C)c1Nc1c(-c2ccsc2)nc2cccc(C)n12 | -13% (inactive) | 
CC(=O)c1ccc(N2CCN(S(=O)(=O)c3ccc(-c4coc(C)n4)cc3)CC2)cc1 | -10.4% (inactive) | 
CC(C)(C)c1ccc(C(=O)N2CCCCC2CCN2CCCCC2)cc1 (stereo not drawn) | -14.5% (inactive) | 
COc1cccc(-c2cc(C(=O)Nc3ccn(Cc4ccc(C)cc4)n3)no2)c1 | 24.6% (inactive) | 
Cn1c(=O)c2c(-c3ccc(Br)cc3)n(Cc3ccc(F)cc3)cc2n(C)c1=O | -79.2% (inactive) | 
Cc1ccccc1Cn1c(CN2CCC(C(=O)NCCN(C)C)CC2)cc2ccccc21 |  | 11.7 µM (active)
COc1ccc(NC(=O)c2c(NCc3ccc(C)o3)sc3c2CCC(C)C3)c(OC)c1 (stereo not drawn) | 0% (inactive) | 
CCOc1ccc(-c2oc3ccccc3c(=O)c2O)cc1OCC | -100% (inactive) | 
Cc1ccc2nc3c(cc(C(=O)NC4CCCCC4)c(=N)n3C(C)C)c(=O)n2c1 | -26.3% (inactive) | 

SMILES | activity, negative = inhibition | Potency
CC(NC(=O)c1c2c(nc3ccccc13)C(=O)N(C1CCCCC1)C2)c1ccccc1 (stereo not drawn) | -0.206% (inactive) | 
CCOc1ccc(OCC)c(NC(=O)C(NS(=O)(=O)c2cccs2)c2ccccc2)c1 (stereo not drawn) | 1.85% (inactive) | 
CC(C)N(C(=O)CSc1cn(CC(=O)N2CCCCCC2)c2ccccc12)C(C)C | -11.6% (inactive) | 
COc1ccc(CCNC(=O)CCc2cn(Cc3ccc(F)cc3)c3ccccc23)cc1OC | -22.2% (inactive) | 
COc1ccc(NC(=O)c2cc3c(=O)n(Cc4ccco4)ccc3nc2C)cc1 | 0.892% (inactive) | 
CCN(CC)CCNC(=O)c1cn(CCOC)c(=O)c2c1c1ccccc1n2C | 18.4% (inactive) | 
Cc1ccc(NCc2cc3cc4c(cc3n(CC(=O)Nc3ccc(C)cc3)c2=O)OCCO4)cc1 |  | 4.65 µM (active)
CSc1ccc(CCNC(=O)CCn2c(=O)c3cccn3c3ccc(F)cc32)cc1 | -19.8% (inactive) | 
O=C1CC(c2c(F)cccc2Cl)c2c(ccc3ccccc23)N1 (stereo not drawn) | 2% (inactive) | 
Cc1ccc(-c2nc(N3CCCC(C)C3)c3ccccc3n2)cc1 (stereo not drawn) | 17.8% (inactive) | 
Cc1cc(C)cc(NC(c2cccc(Cl)c2)c2nnc(-c3ccccc3)o2)c1 (stereo not drawn) | 20.8% (inactive) | 
Cc1ccccc1OCc1cc(=O)n2c(-c3ccccc3)csc2n1 | 7.14% (inactive) | 
CCCCN(CCCC)CCCNC(=O)c1cc(-c2ccc(Cl)s2)nc2ccccc12 | 25.2% (inactive) | 
COc1cc(NC(=O)c2cccc(F)c2)ccc1NC(=O)c1cc2ccccc2o1 |  | 16.5 µM (active)
CCc1cccc(NC(=O)c2ccc(CNS(=O)(=O)c3ccc4c(c3)C(C)(C)C(=O)N4C)cc2)c1 | -6.44% (inactive) | 
CC(C(=O)NCc1cccc(Br)c1)n1ncn2cccc2c1=O (stereo not drawn) |  | 1.47 µM (active)
Cc1ccccc1S(=O)(=O)Cc1ccc(C(=O)N2CCN(c3cccc(Cl)c3)CC2)o1 | -13.2% (inactive) | 
CCC(C)NC(=O)CCCn1c(=O)c2cccn2c2ccccc21 (stereo not drawn) | -18.8% (inactive) | 
CCC1=Nc2cc(C(=O)NC3CCC(C)CC3)ccc2Sc2ccc(C)cc21 (stereo not drawn) | -12% (inactive) | 
N#Cc1ccc(-c2cccs2)nc1SCC(=O)Nc1cccc(C(F)(F)F)c1 | -23.9% (inactive) | 
Cc1ccc(NC(=O)c2cc(S(=O)(=O)NCCC3=CCCCC3)ccc2F)cc1F | 6.25% (inactive) | 
COc1ccc(C2(Nc3cccc(C(=O)O)c3C)C(=O)c3ccccc3C2=O)cc1 | -0.529% (inactive) | 
CCOC(=O)c1ccc(N2C(=O)c3n[nH]c(-c4cccs4)c3C2c2ccc(CC)cc2)cc1 (stereo not drawn) | -94.6% (inactive) | 
COc1ccc(CNC(=O)c2c(Nc3ccccc3C)sc(C(=O)c3ccccc3)c2N)cc1 | -15.4% (inactive) | 
CCOC(=O)N1CCc2c(sc3c2C(=O)NC(c2cc(OC)c(OC)c(OC)c2)N3)C1 (stereo not drawn) | -16.6% (inactive) | 

SMILES | activity, negative = inhibition | Potency
CCC(C)NC(=O)CSc1nc2cc3c(cc2c(=O)n1CCCC(=O)NCCc1ccc(OC)c(OC)c1)OCO3 (stereo not drawn) | -1.63% (inactive) | 
CCNC(=O)c1c(NC(=O)c2nc(S(=O)(=O)CC)ncc2Cl)sc2c1CCCC2 |  | 2.07 µM (active)
COc1ccc(Nc2cc(C)nc3c(C)c(C)ccc23)cc1 | 0% (inactive) | 
CC(C)CN(CC(C)C)S(=O)(=O)c1ccc(C(=O)Nc2sc3c(c2C(N)=O)CC(C)(C)NC3(C)C)cc1 | 6.25% (inactive) | 
COc1ccc(NC(=O)Cn2c(=O)n(Cc3ccco3)c(=O)c3cc(OC)c(OC)cc32)cc1 |  | 14.7 µM (active)
Cc1cccc(C(=O)Nc2c(-c3ccc(F)cc3)nc3ccccn23)c1 | -18.2% (inactive) | 
CCC1CCCCN1CCCNC(=O)c1c(C)oc2ncn(CC(C)C)c(=O)c12 (stereo not drawn) | -3.66% (inactive) | 
CC(C)OCCCNC(=O)CCCN1C(=O)CCn2nc(-c3cccn3C)cc21 | -0.543% (inactive) | 
Cc1nn(C)c2c1c(C(F)(F)F)cc(=O)n2CC(=O)N1CCC(C)CC1 | -0.547% (inactive) | 
Cc1scc(CN2CCN(c3ccccc3F)CC2)c1C | -3.84% (inactive) | 
Cc1c(C(=O)OC2CCC(C)CC2)[nH]c2c1C(=O)CC(c1ccc(F)cc1)C2 (stereo not drawn) | -18.9% (inactive) | 
COc1cc(S(=O)(=O)NCCc2c(C)[nH]c3ccccc23)c(C)cc1C | 27.6% (inactive) | 
CCCCNC(=O)c1cc(-c2cccnc2)nc2ccc(S(=O)(=O)NCCCC)cc12 | 0% (inactive) | 
COc1cc(C(=O)n2nc(C)c(Sc3ccc(Cl)cc3)c2C)cc(OC)c1OC |  | 11.7 µM (active)
CCNS(=O)(=O)c1ccc(NC(=O)CSc2nc(-c3ccco3)cc(C(F)(F)F)n2)cc1 |  | 0.233 µM (active)
CCCN(CCC)CCCNC(=O)c1cc2c(-c3ccc(Cl)cc3)nn(C)c2s1 |  | 2.61 µM (active)
COc1ccc(Oc2nc3c(C)cccn3c(=O)c2/C=C(\C#N)c2nc3ccccc3[nH]2)cc1 | 31.5% (inactive) | 
COc1ccccc1CNC(=O)CCCn1c(=O)c2ccccc2n(Cc2ccc(F)cc2)c1=O | -2.57% (inactive) | 
CCOC(=O)c1c(C)oc2nc(C)nc(NCc3ccc(Cl)cc3)c12 | -2.13% (inactive) | 
CCN(CC)S(=O)(=O)c1ccc2c(c1)N(CC(=O)NCCCN1CCN(c3cc(C)ccc3C)CC1)C(=O)CO2 | 0% (inactive) | 
CCOC(=O)c1c(NC(=O)c2ccc(S(=O)(=O)N3CCCC(C)C3)cc2)sc2c1CC(C)(C)NC2(C)C (stereo not drawn) | 6.25% (inactive) | 
Cc1ccc2nc(/C(C#N)=C/c3cccc(Br)c3)[nH]c2c1 | -32% (inactive) | 
CCN(Cc1ccccc1)Cc1c(O)ccc2oc(C)c(C(=O)Nc3ccc(C)cc3C)c12 | -5.82% (inactive) | 
